In the supplement of paper PMC8975748:
Counter-ions that a name gives are not always drawn.

What follows are compounds tested on Saccharomyces cerevisiae BY4741 SeMeCo community (assay: z-score of subpopulation abundance vs DMSO median, subpopulation auxotrophic for L; higher = larger share of this subpopulation than in DMSO controls). Conditions: 10 µM; 24 h; SM minimal medium; subpopulation (auxotrophy): L.
Method: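 Fluorescent four-plasmid SeMeCo (self-establishing metabolically cooperating S. cerevisiae BY4741 community; plasmids pH-mRuby2, pL-mWasabi, pU-eCFP, pM-TagRFP657) was grown 24 h in minimal SM medium with each Selleck FDA-approved drug at 10 µM in 384-well plates. Cells were fixed and imaged by high-content confocal microscopy. For each auxotrophic subpopulation (and the prototroph), a z-score gives the deviation from the DMSO vehicle-control population median.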

Row | Compound | z-score of subpopulation abundance
1 | C[N+]1(C)[C@@H]2C[C@@H](OC(=O)[C@H](CO)c3ccccc3)C[C@H]1[C@@H]1O[C@@H]12 [Methscopolamine] | 0.57
2 | CN(C)C(=O)Oc1cccc([N+](C)(C)C)c1 [Neostigmine Bromide] | 0.65
3 | O=C(O[C@H]1C[N+]2(CCCOc3ccccc3)CCC1CC2)C(O)(c1cccs1)c1cccs1 [Aclidinium Bromide] | -1.04
4 | COc1ccc(C(CN(C)C)C2(O)CCCCC2)cc1 (stereo not given) [Venlafaxine HCl] | 0.66
5 | CN(C)[C@@H]1C(=O)C(C(N)=O)=C(O)[C@@]2(O)C(=O)C3=C(O)c4c(O)cccc4[C@@](C)(O)[C@H]3[C@H](O)[C@@H]12 [Oxytetracycline (Terramycin)] | 0.2
6 | CC(=O)O[C@H]1C[C@@H]2CC[C@@H]3[C@H](CC[C@@]4(C)[C@H]3C[C@H]([N+]3(C)CCCCC3)[C@@H]4OC(C)=O)[C@@]2(C)C[C@@H]1[N+]1(C)CCCCC1 [Pancuronium dibromide] | -0.47
7 | CCCN1C[C@H](CSC)C[C@@H]2c3cccc4[nH]cc(c34)C[C@H]21 [Pergolide Mesylate] | 0.12
8 | Oc1cc(Cl)ccc1Oc1ccc(Cl)cc1Cl [Triclosan] | -0.94
9 | CCOC(=O)Nc1ccc(NCc2ccc(F)cc2)cc1N [Retigabine 2HCl] | -0.41
10 | C[N+]12CCC(CC1)C(OC(=O)C(O)(c1ccccc1)c1ccccc1)C2 (stereo not given) [Clidinium Bromide] | 0.14
11 | COc1ccc(C=O)cc1 [p-Anisaldehyde] | -0.63
12 | C[CH2][Hg][S]c1ccccc1C(=O)[O-].[Na+] [Thimerosal] | -2.54
13 | C[C@@H]1O[C@@H](O[C@H]2C[C@@H](O)[C@]3(CO)[C@H]4[C@H](O)C[C@]5(C)[C@@H](C6=CC(=O)OC6)CC[C@]5(O)[C@@H]4CC[C@]3(O)C2)[C@H](O)[C@H](O)[C@H]1O [Ouabain] | -0.43
14 | CC(=O)OCC1=C(C(=O)O)N2C(=O)C(N)C2SC1 (stereo not given) [7-Aminocephalosporanic acid] | 0.13
15 | CN[C@@H]1[C@@H](O)[C@@H](O[C@@H]2[C@@H](O)[C@H](O[C@H]3O[C@H](CN)CC[C@H]3N)[C@@H](N)C[C@H]2N)OC[C@]1(C)O.CN[C@@H]1[C@@H](O)[C@@H](O[C@@H]2[C@@H](O)[C@H](O[C@H]3O[C@H]([C@@H](C)N)CC[C@H]3N)[C@@H](N)C[C@H]2N)OC[C@]1(C)O.CN[C@@H]1[C@@H](O)[C@@H](O[C@@H]2[C@@H](O)[C@H](O[C@H]3O[C@H]([C@@H](C)NC)CC[C@H]3N)[C@@H](N)C[C@H]2N)OC[C@]1(C)O [Gentamicin Sulfate] | -0.91
16 | COC(=O)C1=CCCN(C)C1 [Arecoline HBr] | 0.3
17 | CC(NC(C)(C)C)C(=O)c1cccc(Cl)c1 (stereo not given) [Amfebutamone (Bupropion) HCl] | 0.13
18 | C=CC[C@]1(O)CC[C@H]2[C@@H]3CCC4=CC(=O)CCC4=C3C=C[C@@]21C [Altrenogest] | 0.59
19 | CNC1CC(N)C(O)C(OC2OC(CO)C(O)C3OC4(OC(C(N)CO)C(O)C(O)C4O)OC23)C1O (stereo not given) [Hygromycin B] | 0.12
20 | Nc1nc(N)nc(NC2CC2)n1 [Cyromazine] | 0.49

Row | Compound | z-score of subpopulation abundance
21 | CN1C(=O)COc2c(C(=O)NC3CN4CCC3CC4)cc(Cl)cc21 (stereo not given) [Azasetron HCl] | 0.07
22 | C[N+](C)(C)CCCCCCCCCC[N+](C)(C)C [Decamethonium Bromide] | -0.55
23 | CC[N+](C)(CC)CCOC(=O)C(O)(c1ccccc1)c1ccccc1 [Methylbenactyzine Bromide] | -0.83
24 | CCN1CC2(OC(=O)c3ccccc3NC(C)=O)CCC(OC)C34C1C(CC23)C1(O)CC(OC)C2CC4C1(O)C2OC (stereo not given) [Lappaconitine] | 0.34
25 | NC(=O)CN1CCCC1=O [Piracetam] | 1.45
26 | N[C@@H]1C[C@H]1c1ccccc1 [Tranylcypromine (2-PCPA) HCl] | -0.64
27 | CCN(C)C(=O)Oc1cccc([C@H](C)N(C)C)c1 [Rivastigmine] | -0.94
28 | CN1[C@@H]2C[C@@H](OC(=O)[C@H](CO)c3ccccc3)C[C@H]1[C@@H]1O[C@@H]12 [Scopolamine HBr] | -0.33
29 | Cc1cc(C(C#N)c2ccc(Cl)cc2)c(Cl)cc1NC(=O)c1cc(I)cc(I)c1O (stereo not given) [Closantel] | 1.28
30 | CC[C@@]1(O)C(=O)OCc2c1cc1n(c2=O)Cc2cc3ccccc3nc2-1 [Camptothecin] | -0.35
31 | CC(C)=CCOc1c2occc2cc2ccc(=O)oc12 [Imperatorin] | 1.37
32 | C#C[C@]1(O)C=C[C@H]2[C@@H]3CCC4=CC(=O)CC[C@@H]4[C@H]3CC[C@@]21CC [Gestodene] | 0.46
33 | CN1[C@@H]2CC[C@H]1C[C@@H](OC(=O)[C@H](CO)c1ccccc1)C2 [Hyoscyamine] | 0.64
34 | Cc1cc(O)ccc1Cl [Chlorocresol] | -0.62
35 | CC[C@H]1[C@@H]2C[C@H]3[C@@H]4N(C)c5ccccc5[C@]45C[C@@H]([C@@H]2[C@H]5O)N3[C@@H]1O [Ajmaline] | -0.67
36 | CCN(C)C(=O)Oc1cccc([C@H](C)N(C)C)c1 [Rivastigmine Tartrate] | 1.02
37 | CN1[C@@H]2CC[C@H]1C[C@@H](OC(=O)C(CO)c1ccccc1)C2 (stereo not given in full) [Atropine sulfate monohydrate] | -0.2
38 | CCN(CC)CCOC(=O)C(O)(c1ccccc1)c1ccccc1 [Benactyzine hydrochloride] | 0.45
39 | CC(C)N(CCC(C(N)=O)(c1ccccc1)c1ccccn1)C(C)C (stereo not given) [Disopyramide] | 2.35
40 | O=c1[nH]c2ccccc2n1CCCN1CCC(n2c(=O)[nH]c3cc(Cl)ccc32)CC1 [Domperidone] | 0.55
